Hits are enriched below; roughly 3% of the tested compounds scored in any of these assays.
EWS-Fli block: inhibitors of EWS/Fli oncoprotein transcriptional activity | A673 NR0B1-luciferase reporter, viability-normalised | inhibition, % at 12.6 µM | 0.67% of 350,000 active | AID 651661;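 active = mean inhibition of at least 50% after viability correction, with every replicate also passing that limit; inconclusive = mean reaches 50% but only one of two replicates passes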;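 also: firefly luciferase signal divided by Alamar Blue viability fluorescence both relative to DMSO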
Shn3 inh set2: inhibitors of Schnurri-3 3'UTR reporter in osteoblasts; Clone20 osteoblast Shn3 3'UTR firefly luciferase, 24 h; 0.52% of 360,000 active; inhibition, % at 12.5 µM;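 active = mean inhibition of at least 75% with every replicate also reaching 75%; inconclusive = mean inhibition at least 75% but some replicate below; inactive = mean inhibition below 75%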
Peg3 promoter: Peg3 promoter activity inhibition; HeLa PEG-Prom luciferase reporter, luminescence, overnight; inhibition, % at 20 µM; 1.7% of 360,000 active;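 active = inhibition of at least 50% at 20 µM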
MITF TRPM1 inh: MITF TRPM1 promoter inhibition in SK-MEL-5 cells; SK-MEL-5 TRPM1 promoter luciferase, 24 h; inhibition, % at 12.5 µM; 0.83% of 330,000 active; AID 488899;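 active = mean inhibition across replicates of 60% or more, whatever share of single replicates reaches that level; inconclusive = some that reach 60%, reason not given; inactive = mean inhibition across replicates below 60%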
PAX8 reporter: lowers PAX8-driven luciferase in RMG-I cells; RMG-I TPO-luciferase reporter, SteadyGlo, 24 h; inhibition, % at 12.6 µM; 1.2% of 360,000 active;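 active = mean replicate inhibition at least 60% with every replicate also reaching 60%; inconclusive = only one of the two criteria is met; inactive = mean below 60% and not all replicates reaching 60%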;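 also: luciferase light reporting Pax8 driven TPO promoter activity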
ABHD5 PLIN5 PPI: ABHD5-PLIN5 protein interaction inhibition | Q00G26+Q8WTS1 | Split G. princeps luciferase complementation, luminescence, 4 h | inhibition, % at 4 µM | 0.78% of 360,000 active | AID 602281;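 active = inhibition above the mean inhibition across every tested compound plus 3 SD, cut at about 22% in these data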
Target sequence (Q00G26 whole entry, looked up): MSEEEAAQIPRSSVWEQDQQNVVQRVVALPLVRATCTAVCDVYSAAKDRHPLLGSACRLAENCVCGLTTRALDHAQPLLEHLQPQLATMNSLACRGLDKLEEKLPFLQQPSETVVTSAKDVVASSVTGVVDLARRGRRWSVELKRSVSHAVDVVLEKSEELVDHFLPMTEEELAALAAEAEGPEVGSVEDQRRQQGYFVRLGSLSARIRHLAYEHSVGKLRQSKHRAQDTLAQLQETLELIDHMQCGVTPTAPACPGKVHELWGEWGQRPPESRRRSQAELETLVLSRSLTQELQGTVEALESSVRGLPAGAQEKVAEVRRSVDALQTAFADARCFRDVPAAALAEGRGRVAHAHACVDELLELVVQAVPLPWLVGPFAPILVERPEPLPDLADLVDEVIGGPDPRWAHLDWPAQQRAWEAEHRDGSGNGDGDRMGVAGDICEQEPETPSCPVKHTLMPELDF
Target sequence (Q8WTS1 whole entry, looked up): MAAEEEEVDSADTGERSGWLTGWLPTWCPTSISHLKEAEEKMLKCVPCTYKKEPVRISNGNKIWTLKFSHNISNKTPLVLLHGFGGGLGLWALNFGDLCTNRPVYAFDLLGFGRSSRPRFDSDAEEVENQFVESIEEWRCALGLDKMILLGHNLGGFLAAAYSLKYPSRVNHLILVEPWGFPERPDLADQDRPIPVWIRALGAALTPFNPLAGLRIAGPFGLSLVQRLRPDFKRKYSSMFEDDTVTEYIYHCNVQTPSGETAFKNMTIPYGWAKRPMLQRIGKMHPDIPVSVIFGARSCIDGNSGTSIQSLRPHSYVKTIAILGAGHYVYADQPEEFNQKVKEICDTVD
Numbers stand for hits; 0 = inactive; ? = inconclusive; - = no result shown.

SMILES	EWS-Fli block	Shn3 inh set2	Peg3 promoter	MITF TRPM1 inh	PAX8 reporter	ABHD5 PLIN5 PPI
O=C(C[C@H]1CC[C@@H]2[C@H](COC[C@H](O)CN2S(=O)(=O)c2cccc(F)c2)O1)Nc1ccc(-c2ccccc2)cc1	0	-	-	-	116.1	-
C[C@@H]1CCCCO[C@H](CN(C)S(=O)(=O)c2ccc(F)cc2)[C@H](C)CN([C@@H](C)CO)C(=O)c2cc(NS(=O)(=O)c3ccc(Cl)cc3)ccc2O1	0	-	-	-	81	-
CO[C@H]1CN(C)C(=O)c2cc(NC(=O)Nc3c(C)noc3C)ccc2OC[C@@H](C)N(CC2CC2)C[C@H]1C	0	-	-	-	0	-
CCCCn1c(=O)[nH]c(=O)c2c1nc(CN1C(=O)c3ccccc3S1(=O)=O)n2CCC	-	0	0	0	-	0
CCN(CC)CCNc1ncnc2c1sc1nc(N3CCOCC3)c3c(c12)CC(C)(C)SC3	-	0	104	0	0	0
N#C/C(=C\C=C\c1ccccc1)C(=O)NCc1ccco1	0	0	53	0	0	0
CCOc1ccccc1-n1c(CN2CCN(C(=O)c3ccco3)CC2)nc2ccccc2c1=O	-	0	104	80	-	0
N=c1c2c(n(Cc3ccc(Br)cc3)c3c1CCC3)CCCC2	0	0	0	65	78	0
Cc1ccc2[nH]c(=O)c(CN(CCCN(C)C)C(=S)NCCc3ccccc3)cc2c1	0	0	56	0	0	0
O=C(c1ccccc1)N1Cc2ccccc2C[C@]2(N=C(c3ccc(OCCCO)cc3)O[C@@H]2c2ccccc2)C1=O	0	-	-	-	68	-
Cc1ccc(NC(=O)C2CCN(C(=O)c3ccccc3C)CC2)cc1	0	0	0	0	0	0
Cc1ccc2nc(-c3cccc(SC4CCCCC4)c3)c(NCc3ccccc3)n2c1	0	0	67	0	0	0
O=C1c2ccccc2C(=O)c2c(/C=C/N3CCCCC3)ccnc21	0	0	0	95.0	0	0
COc1ccc(OC)c(S(=O)(=O)N2c3ccccc3CC2C)c1 (stereo not given)	0	0	55.7	0	-	0
CC(C)CC#Cc1ccc([C@@H]2[C@@H](CO)N3C(=O)CN(C(=O)CN4CCOCC4)C[C@H]23)cc1	0	-	-	-	-	-
O=C(Nc1ccccc1)N1C[C@@H]2N[C@H](C1)C2c1ccc(-c2ccccc2)cc1 (stereo not given in full)	0	-	-	-	0	-
COc1ccc(-c2c3c(nc4sc5c(Cl)nc(C)nc5c24)CCC3)cc1	-	0	109	0	-	0
C[C@@H]1CN([C@H](C)CO)C(=O)c2cc(NC(=O)c3ccncc3)ccc2O[C@@H](C)CCCCO[C@H]1CN(C)S(=O)(=O)c1ccc(Cl)cc1	0	-	-	-	0	-
COc1ccc(NC(=O)N[C@H]2CC[C@@H](CCNS(=O)(=O)c3ccccc3F)O[C@@H]2CO)cc1	0	-	-	-	0	-
Cc1cc(NC(=O)CCN2C(=O)/C(=C/c3ccccc3Cl)SC2=S)no1	0	0	0	0	0	0
CC1CCC(C(C)C)C(OCC(O)CNC(C)(C)C)C1 (stereo not given)	0	0	0	0	0	0
O=C(/C=C/c1ccccc1)NCc1ccco1	0	0	0	0	0	0
COc1cc(-c2coc3c(C(=O)NCc4ccncc4)cccc23)ccc1O	0	0	0	-	0	0
Cc1ccc(S(=O)(=O)Nc2ccc3c(c2)C(=O)N([C@H](C)CO)C[C@@H](C)[C@@H](CN(C)Cc2ccccc2)OCCCC[C@H](C)O3)cc1	0	-	-	-	0	-
CC(C)NC(=O)N(C)C[C@@H]1Oc2c(NC(=O)c3nc4ccccc4s3)cccc2C(=O)N([C@@H](C)CO)C[C@@H]1C	0	-	-	-	-	-
c1ccc(CN2CCC(Nc3nc(-c4cccs4)nc4ccccc34)CC2)cc1	0	0	75	0	0	0
COc1cccc(-c2cn(CC[C@H]3CC[C@H](NC(C)=O)[C@H](CO)O3)nn2)c1	0	-	-	-	0	-
O=C(C[C@@H]1C=C[C@H](NC(=O)Nc2cc(F)ccc2F)[C@H](CO)O1)NCc1ccncn1	0	-	-	-	0	-
Cc1ccc(NC(=O)C(=Cc2ccc(C(=O)O)cc2)C(=O)Nc2ccc(C)cc2C)c(C)c1	-	?	95	0	-	0
